LMP1 NFkB inh: reduces LMP1-driven NF-kappaB luciferase signal; actives 0.69% (n = 350,000); LMP1-induced NF-kappaB luciferase reporter cells, luminescence; inhibition, % at 12.5 µM; in the data active = inhibition above about 41%;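 also: 0% = neutral control wells and 100% = reference inhibitor control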
HSF1 inh: HSF1 inhibition. activity change, negative = inhibition, % at 7.5 µM (by protocol). NIH3T3-HGL HSE-luciferase, MG132-induced, luminescence 8 h; stronger effect = lower value. actives 0.77% (n = 300,000);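 active = more than half of replicate wells show activity change below -50%, luminescence cut by over half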;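 also: luciferase reports HSF-1 transcriptional activity via heat shock element; 0% = median of DMSO wells and -100% = zero luminescence signal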
HSP90 inh: inhibitors of HSP90 luciferase refolding in rabbit reticulocyte lysate. luciferase refolding luminescence, 3 h. inhibition, % at 5.6 µM. actives 0.91% (n = 290,000). AID 1789;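 active = inhibition above the screen-wide mean plus 3 SD, computed separately per campaign, cut at about 16% in these data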;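 also: 0% = DMSO wells and 100% = 60 µM geldanamycin wells; inhibitors lower the luminescence because luciferase stays unfolded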
TROY signal inh: TROY signaling inhibition. Q293 LMP1-TROYcd NF-kB luciferase reporter, 4 h. inhibition, % at 10 µM. actives 0.98% (n = 360,000). AID 1347056;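 active = compounds whose plate-normalised and pattern-corrected inhibition of the luciferase reporter signal at the single screening dose is 50% or more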
TWEAK-Fn14 inh: inhibitors of TWEAK-Fn14 interaction signaling | TWEAK-stimulated Fn14 reporter cells, luciferase luminescence, 8 h | actives 2% (n = 360,000) | inhibition, % at 10 µM; in the data active = inhibition above about 50%
HSF-1 act: increases HSF-1 driven luciferase reporter signal; actives 1.7% (n = 300,000); activation, % at 9 µM; NIH3T3-HGL HSF-1 luciferase reporter, MG132, 8 h; 100% = twice DMSO control signal;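 active = mean replicate activation of at least 50% with a set share of replicates each reaching 50%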;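 also: 0% = median of the neutral control wells and 100% = twice that signal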
* marks the source's active call; other numbers are inactive results. Hits are enriched below; roughly 4.7% of the tested compounds scored in any of these assays.

What do the screens show for `O=C(/C=C/c1cccc(Cl)c1)c1ccc([N+](=O)[O-])o1`?
LMP1 NFkB inh: -19; HSF1 inh: 17; TROY signal inh: 76*; TWEAK-Fn14 inh: 101*; HSF-1 act: 20

Results for O=S(=O)(Nc1nc2ccccc2nc1Cl)c1ccc(Br)cc1 ?
LMP1 NFkB inh: 6; HSF1 inh: -54*; HSP90 inh: 0; TROY signal inh: -8; TWEAK-Fn14 inh: 27; HSF-1 act: -64

What do the screens show for `CCCCCc1cc(O)c2c(C)cc(=O)oc2c1`?
LMP1 NFkB inh: -2; HSF1 inh: -4; HSP90 inh: 2; TROY signal inh: 38; TWEAK-Fn14 inh: 30; HSF-1 act: 2

How did O=C(Nc1ccc(CN2CCCCC2)cc1)Nc1ccccc1Cl do in these assays?
LMP1 NFkB inh: 5; HSF1 inh: 19; HSP90 inh: -1; TROY signal inh: -23; TWEAK-Fn14 inh: -11; HSF-1 act: 29

Results for O=C(O)CN1C(=O)/C(=C\c2ccccc2OCc2ccc(Cl)cc2Cl)SC1=S ?
LMP1 NFkB inh: 44*; HSF1 inh: -66*; HSP90 inh: 5; TROY signal inh: 80*; TWEAK-Fn14 inh: 97*; HSF-1 act: -70

Results for CC(C)c1ccc(C2c3[nH]c4ccccc4c3C[C@H]3C(=O)N(c4ccccc4C(=O)N4CCC[C@H]4C(=O)O)C(=O)N23)cc1 (stereo not given in full) ?
LMP1 NFkB inh: -9; HSF1 inh: 0; HSP90 inh: 0; TROY signal inh: 67*; TWEAK-Fn14 inh: 44; HSF-1 act: -6

How did CCOc1ccccc1N1CCN(c2ncnc3scc(-c4ccc(OC)cc4)c23)CC1 do in these assays?
LMP1 NFkB inh: 17; HSF1 inh: 4; HSP90 inh: 7; TROY signal inh: 59*; TWEAK-Fn14 inh: 40; HSF-1 act: 31

How did COc1ccc2c(c1)/C(=C/c1cc(OC)c(OC)c(OC)c1)C(=O)N2 do in these assays?
LMP1 NFkB inh: 1; TROY signal inh: 27; TWEAK-Fn14 inh: 57*

What do the screens show for `Nc1ccc(-c2ncc(-c3ccccc3)o2)cc1`?
LMP1 NFkB inh: 28; HSF1 inh: -28; HSP90 inh: 7; TROY signal inh: 34; TWEAK-Fn14 inh: 68*; HSF-1 act: -27

How did COc1cc(/C=N/Nc2ccc(C(=O)O)cc2)cc(OC)c1OC do in these assays?
LMP1 NFkB inh: -14; HSF1 inh: -26; HSP90 inh: 11; TROY signal inh: -54; TWEAK-Fn14 inh: -14; HSF-1 act: -24

Results for COc1ccc(Cn2cc(CN3CCOCC3)nn2)cc1 ?
TROY signal inh: -5; TWEAK-Fn14 inh: -1

Results for COc1ccc(N=C2S/C(=C\c3ccc(Cl)c([N+](=O)[O-])c3)C(=O)N2CCN(C)C)cc1 ?
LMP1 NFkB inh: -11; HSF1 inh: 73; HSP90 inh: 2; TROY signal inh: 81*; TWEAK-Fn14 inh: 60*; HSF-1 act: 95*

How did CCCC(=O)O/N=C(\c1ccccc1)c1ccncc1 do in these assays?
LMP1 NFkB inh: -7; HSF1 inh: 13; HSP90 inh: -6; TROY signal inh: 5; TWEAK-Fn14 inh: 10; HSF-1 act: 57*

What do the screens show for `COCCNC(=O)c1c[nH]c2ccc(S(=O)(=O)N3CCc4ccccc43)cc2c1=O`?
LMP1 NFkB inh: 15; HSF1 inh: 5; HSP90 inh: -3; TROY signal inh: 9; TWEAK-Fn14 inh: 38; HSF-1 act: 6

Results for Nc1nc2c(ncn2[C@@H]2O[C@H](CNCc3ccccc3)[C@@H](O)[C@H]2O)c(=O)[nH]1 ?
TROY signal inh: 2; TWEAK-Fn14 inh: -7

Results for CC(=O)Nc1cccc(NC(=O)CSc2ncc(-c3ccc(Cl)cc3)n2Cc2ccco2)c1 ?
LMP1 NFkB inh: 5; HSF1 inh: 3; HSP90 inh: 5; TROY signal inh: 61*; TWEAK-Fn14 inh: 81*; HSF-1 act: -5

What do the screens show for `N#C/C(=C\c1ccc(Cl)cc1)c1nc2ncccc2[nH]1`?
LMP1 NFkB inh: -26; HSF1 inh: 20; HSP90 inh: 0; TROY signal inh: -45; TWEAK-Fn14 inh: 1; HSF-1 act: 54*

How did CC(=O)c1ccc(NC(=O)COc2ccc3c(c2)OCO3)cc1 do in these assays?
LMP1 NFkB inh: -4; HSF1 inh: 17; HSP90 inh: 2; TROY signal inh: 7; TWEAK-Fn14 inh: -40; HSF-1 act: 56*
